ALR inh – blocks human ALR sulfhydryl oxidase activity; P55789; purified ALR, DTT oxidation, H2O2 HRP-luminol luminescence; inhibition, % (no concentration beside the values); 3.8% of 290,000 active;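 active = mean replicate inhibition above about 79%, with every replicate also reaching it, limit read from the data; inconclusive = only one of the two criteria met; inactive = mean below limit and not every replicate reaching it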
Efflux pump mplx – blocks antifungal efflux pumps in multiplex yeast assay. S. cerevisiae Candida pump triplex, Nile Red efflux. inhibition, % at 10 µM. 0.44% of 330,000 active. AID 485275;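 active = plate passing quality check with inhibition over a set limit, or well fluorescence over plate mean plus 4 SD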;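 also: Nile Red retained in pooled yeast measured as flow cytometry median fluorescence; 0% = buffer negative control and 100% = Enniatin B positive control; higher means more Nile Red kept so more efflux inhibition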
HDAC3 inh – blocks human histone deacetylase 3; inhibition, % at 8.3 µM; recombinant HDAC3, fluorogenic peptide/trypsin coupled, fluorescence; AID 2718; 0.15% of 320,000 active; O15379; in the data active = inhibition above about 26%, passing the limit was not always enough; inconclusive = no clear call, values can overlap the other calls
Target sequence (O15379 whole entry, looked up): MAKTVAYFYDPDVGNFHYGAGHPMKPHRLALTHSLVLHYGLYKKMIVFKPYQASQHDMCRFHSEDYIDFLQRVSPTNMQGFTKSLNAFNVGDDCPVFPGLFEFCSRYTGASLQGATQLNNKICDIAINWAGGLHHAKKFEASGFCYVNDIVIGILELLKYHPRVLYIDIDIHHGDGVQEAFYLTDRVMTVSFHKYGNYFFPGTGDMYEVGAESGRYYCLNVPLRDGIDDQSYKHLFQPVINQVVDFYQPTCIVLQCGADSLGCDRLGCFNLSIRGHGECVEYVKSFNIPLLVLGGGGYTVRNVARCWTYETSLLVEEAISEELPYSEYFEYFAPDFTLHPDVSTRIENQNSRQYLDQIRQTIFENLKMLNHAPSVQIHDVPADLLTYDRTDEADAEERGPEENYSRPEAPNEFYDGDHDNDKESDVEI
Rtt109 Vps75 – inhibitors of Candida albicans Rtt109/Vps75 histone acetyltransferase. 0.16% of 330,000 active. inhibition, % at 34.9 µM. purified Rtt109/Vps75, ThioGlo CoA-SH fluorescence, 4 h. Q5AAJ8;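 active = inhibition of at least 50% in every replicate; inconclusive = best replicate reaches 50% inhibition but some replicates fall short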
Rce1 inhib – yeast Ras-converting enzyme inhibition; AID 2563; yeast membranes, quenched prenylated peptide cleavage fluorescence; 0.27% of 290,000 active; calls only;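 active = fall in fluorescence gain of 50% or more versus controls, with final raw signal at or below 3038400; inconclusive = same 50% fall but final raw signal above 3038400; inactive = fall in fluorescence gain under 50%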;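 also: plate controls were neutral control wells for no effect and wells lacking membranes for full effect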
GRK2 inh – human GRK2 inhibition via aptamer displacement. P25098. bead flow cytometry, FAM-aptamer displacement from GRK2. inhibition of aptamer binding, % at 10 µM. 0.59% of 330,000 active. AID 488847;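 active = inhibition of aptamer binding above 40%, roughly 3 SD of noise, on plates passing a quality check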;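 also: median bead fluorescence of bound FAM aptamer so fluorescent compounds give negative values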
GRK2 CP1 – confirmation of human GRK2 inhibitors displacing RNA aptamer. shares compounds with GRK2 inh. bead-bound GRK2, FAM-aptamer displacement, flow cytometry. aptamer displacement, % at 10 µM. 4% of 2,000 active;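 active = aptamer displacement above 40%, near three times the noise of non-fluorescent compounds, on plates passing quality checks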;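 also: negative values mostly reflect intrinsic compound fluorescence rather than true enhancement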
Aptamer quench 1 – counter-screen for GRK2 aptamer inhibitors: fluorescent aptamer quenchers. 110 tested, under 10 active. fluorescence change (kMESF span), kMESF (test concentration not listed). Fluorescent RNA aptamer beads, quenching, flow cytometry; stronger effect = higher value. shares compounds with GRK2 inh;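 active = compounds whose bead fluorescence drops by more than 37 kMESF across the dose range, marking them as dye quenchers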
Aptamer quench SP – counter-screen for GRK2 aptamer inhibitors: fluorescent aptamer quenchers; fluorescence response (% of DMSO), % at 10 µM; 2,000 tested, under 10 active; AID 504580; shares compounds with GRK2 inh; Carboxyfluorescein RNA aptamer on beads, flow cytometry quenching; stronger effect = lower value;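 active = compounds that quench the bead-bound fluorescent RNA probe, cutting fluorescence to under half of the solvent control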;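 also: counterscreen run without GRK2 so only probe quenching by compound is measured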
GRK2 CP2 – human GRK2 inhibition confirmation, cherry pick 2; bead-bound GRK2, FAM-aptamer displacement, flow cytometry; shares compounds with GRK2 inh; 360 tested, under 10 active; inhibition of aptamer binding, % at 10 µM;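 active = inhibition of aptamer binding above 40%, about triple the noise seen with nonglowing compounds, on plates passing quality control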;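 also: negative values mostly come from compounds that fluoresce themselves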
Aptamer quench 2 – quenches fluorescent RNA aptamer, GRK2 hit artifact; AID 504819; Streptavidin beads, FAM-RNA aptamer fluorescence quenching, flow cytometry; shares compounds with GRK2 inh; change in fluorescence (kMESF span), kMESF (test concentration not listed); 25 tested, under 10 active;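 active = compounds quenching the bead-bound labeled aptamer, with fluorescence dropping by more than 37 kMESF over the dose range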
FAM quench CP2 – quenches fluorescent RNA aptamer, GRK2 hit artifact | carboxyfluorescein RNA aptamer beads, flow cytometry quenching; stronger effect = lower value | 360 tested, under 10 active | fluorescence response vs DMSO, % at 10 µM | shares compounds with GRK2 inh;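 active = response vs DMSO under 50%, meaning signal dropped by over half, treated as fluorescence quencher; inconclusive = no clear call, values can overlap the other calls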;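 also: labelled aptamer on streptavidin beads without GRK2 as a quench counter-screen; 100% = bead fluorescence of DMSO wells and lower means quenching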
FAM quench PS1 – aptamer fluorescence quenching in GRK2 powder counter-screen | Bead-bound FAM RNA aptamer fluorescence quenching, flow cytometry; stronger effect = lower value | shares compounds with GRK2 inh | 35 tested, under 10 active | fluorescence ratio to DMSO, % at 11.1 µM;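 active = compounds that dim the fluorescent label, raw bead signal shifting by over 33 units between lowest and highest dose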
Active calls of the source: *; i = inactive; u = inconclusive; x = no result given. This is a sample that favours compounds with a hit; in the whole collection about 4.5% have one here.

SMILES	ALR inh	Efflux pump mplx	HDAC3 inh	Rtt109 Vps75	Rce1 inhib	GRK2 inh	GRK2 CP1	Aptamer quench SP	others
O=C(COC(=O)c1ccc(F)cc1)Nc1ccccc1N1CCOCC1	-1.1	0.0	-2.6	6.1	i	1.0	x	x
COc1ccc(S(=O)(=O)N2CCOCC2)cc1NC(=O)COC(=O)c1ccc([N+](=O)[O-])s1	-40.9	-0.1	3.9	-1.4	x	0.0	x	x
Cc1ccc(CCSCC(=O)O)cn1	-14.1	0.2	3.2	3.6	i	74.0*	3.0	100.0
Cc1cc(C(C)(C)C)cc(S(=O)(=O)NCCO)c1C	0.9	0.0	-7.6	3.3	i	99.0*	-5.0	100.0
CCc1c(C(=O)NC2CCCC2)csc1C	44.1	-0.1	-1.3	-5.5	i	97.0*	-4.2	95.4
CC(C)(C)c1nnc(NC(=O)c2ccc3c(c2)OCO3)s1	-1.4	0.1	-5.9	0.1	i	0.0	x	x
Cc1ccc(CNC(=O)CCS(=O)(=O)c2ccc3c(c2)NC(=O)C(C)S3)cc1 (centres undefined)	-2.3	0.1	-4.9	-11.5	i	8.0	x	x	GRK2 CP2=8.5;FAM quench CP2=102.0
CCOc1ccc(C(C)=O)cc1CN1C(=O)NC2(CCCCCC2)C1=O	2.4	0.3	-0.1	5.1	i	83.0*	-34.0	101.8
COC(=O)c1ccc(NC(=O)CCS(=O)(=O)c2ccc(Br)cc2)cc1	-5.2	-0.1	1.5	x	i	58.0*	33.8	101.3	Aptamer quench 1=15.7;Aptamer quench 2=0.7;FAM quench PS1=103.0
O=C(NC(CC1CCCCC1)C(=O)O)c1ccccc1 (centres undefined)	-0.4	0.5	5.4	-3.7	x	99.0*	6.5	101.7
Cn1c(=NC(=O)CCS(=O)(=O)c2ccccc2)sc2cc(F)ccc21	x	-0.1	1.1	1.9	i	0.0	x	x
O=C(NNC(=O)C1CC(c2cccnc2)=NO1)Nc1ccccc1F (centres undefined)	3.6	-0.1	-4.2	x	i	0.0	x	x
Cc1ccc(/C=C2/C(=N)N3N=C(CC(=O)N4CCCC4)SC3=NC2=O)cc1	97.4*	0.2	1.8	31.5	i	44.0*	3.4	99.7
CCOc1ccc(N2C(=O)CN(O)C=C3N=c4ccccc4=C32)cc1	4.0	-0.1	-2.4	x	i	0.0	x	x
CCc1cccc(NC(=O)CCS(=O)(=O)c2ccc(Br)cc2)c1	5.5	0.2	-3.8	0.4	i	93.0*	72.8*	95.8	Aptamer quench 1=6.4;Aptamer quench 2=1.4
CC(C)C[C@H]1CN=C(Nc2ccccc2)N1CCC1CCCCC1	-1.7	0.0	4.3	-16.5	i	0.0	x	x
COc1cccc(C2c3[nH]c4ccccc4c3C[C@H]3C(=O)N(C4CCN(Cc5ccccc5)CC4)CC(=O)N23)c1 (some centres undefined)	18.7	0.1	5.9	8.1	i	0.0	-12.4	103.8
COc1ccc(C2=NO[C@@H]3C(=O)N(c4cccc(C)c4C)C(=O)[C@H]23)cc1OC	x	0.1	-3.0	1.3	i	0.0	x	x	GRK2 CP2=9.7;FAM quench CP2=100.0
S=C(Nc1ccccc1)NC1CCN(Cc2ccccc2)CC1	3.9	0.1	-1.1	-3.1	i	1.0	x	x
